The record followed here is PubChem BioAssay (NCATS).

Inconclusive results are not listed. Where a call stands in place of a potency, no number is given. Active and inactive are the calls of the source. The call rests on the fitted dose curve; in most records, active means well fitted inhibition curve with a large enough effect; inconclusive means small, poorly fitted or top-dose-only effect; inactive means no such curve, though single readings can be large or run the other way.

This assay is described as follows: Primary qHTS for small molecule stabilizers of the endoplasmic reticulum resident proteome: Secreted ER Calcium Modulated Protein (SERCaMP) assay (AID 1508630). To be noted: SH-SY5Y GLuc-SERCaMP (Gaussia luciferase released on ER calcium loss) secretion, thapsigargin, luminescence; series mostly up to 38.4 µM. The procedure, abridged:
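GLuc-SERCaMP-expressing SH-SY5Y cells, pretreated 16 h with compound, are challenged with thapsigargin to empty ER calcium stores; after 4 h, coelenterazine is added directly to the medium and luminescence is imaged.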
Regarding `Cc1cccc(CNc2ncnc3ccc(-c4cccnc4)cc23)c1`, the Potency entry was “inactive”.
As to `Cc1cccc(CNc2ncnc3ccc(-c4ccc5c(c4)OCO5)cc23)c1`, the Potency result is “inactive”.
With `c1cncc(CNc2ncnc3ccc(-c4cccnc4)cc23)c1`, the Potency entry was “inactive”.
For `COc1cccc(-c2ccc3ncnc(N(C)Cc4ccco4)c3c2)c1`, the Potency result is “inactive”.
On to `CN(Cc1ccco1)c1ncnc2ccc(-c3cccnc3)cc12`, for which the Potency entry is “inactive”.
Take `CN(Cc1ccco1)c1ncnc2ccc(-c3ccoc3)cc12`: the Potency entry was “inactive”.
As for `Cc1cccc(CNc2ncnc3ccc(-c4ccoc4)cc23)c1`, the Potency result is “inactive”.
As for `COc1cccc(-c2ccc3ncnc(NCc4cccs4)c3c2)c1`, the Potency entry was “inactive”.
`c1nc(N2CCNCC2)c2cc(-c3ccc4c(c3)OCO4)ccc2n1`: the Potency entry is “inactive”.
